# Screen size: about 30,000 compounds; about 110 (0.37%) were called active. For the sample, actives were picked, then their nearest neighbours and some compounds at random. Values without a mark were called inactive.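 Rule for the calls: active = delta delta Cp rounded down to an integer at or above 3, about 3 SD of DMSO wells; inactive = the rest.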
# Experiment: inhibitors of YB-1 gene expression, primary screen, cell-based, fluorescence (AID 434959);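 note: higher means less YB-1 transcript or more CDIP transcript relative to DMSO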
# Conditions: U2OS, qRT-PCR YB-1 vs CDIP delta delta Cp, 16 h; stronger effect = higher value; zero = DMSO, each unit about twofold
row,SMILES,delta Cp (YB-1 minus CDIP)
1,COc1cc(/C=N\NC(=O)CCCCCCC(=O)NO)c(Br)cc1O,-0.218
2,C[C@H](CO)N1C[C@H](C)[C@@H](CN(C)S(=O)(=O)c2ccccc2)Oc2c(NS(=O)(=O)c3cn(C)cn3)cccc2C1=O,0.133
3,C[C@H](CO)N1C[C@H](C)[C@H](CN(C)C(=O)Nc2ccc(C(F)(F)F)cc2)Oc2ccc(N(C)C)cc2CC1=O,0.00881
4,C[C@@H]1CN([C@@H](C)CO)C(=O)CCCn2nncc2CO[C@H]1CN(C)Cc1ccc(C(F)(F)F)cc1,-0.415
5,C[C@@H]1CN([C@@H](C)CO)C(=O)Cc2cc(NC(=O)C3CCCCC3)ccc2O[C@@H]1CN(C)CC1CCCCC1,0.332
6,Cc1ccc(CN(C)C[C@@H]2OCc3cnnn3CCCC(=O)N([C@@H](C)CO)C[C@H]2C)cc1,-0.0292
7,NC(=S)c1cnn2c(C(F)(F)F)cc(C(F)(F)F)nc12,9.53 (active)
8,C=C(CC/C=C(\C)C(=O)O)C1(O)CC=C(C)CC1 (stereo unspecified),-0.182
9,COc1ccc(S(=O)(=O)N(C)C[C@@H]2Oc3ccc(NC(=O)CCC(F)(F)F)cc3C(=O)N([C@@H](C)CO)C[C@@H]2C)cc1,-0.166
10,C[C@H]1CN([C@@H](C)CO)C(=O)Cc2cc(NC(=O)Cn3cnnn3)ccc2O[C@H]1CN(C)Cc1ccc(C(=O)O)cc1,-0.00589
11,O=C(O)CCCCCC(=O)N/N=C/c1ccco1,0.15
12,C[C@@H]1CN([C@H](C)CO)C(=O)c2cccc(NC(=O)C3CCCCC3)c2O[C@@H]1CN(C)C(=O)NC1CCCCC1,0.413
13,COC(=O)CCCCCCC(=O)N/N=C/c1ccc(C(=O)O)cc1,-0.219
14,COc1ccc(NC(=O)Nc2cccc3c2O[C@H](CN(C)Cc2ccncc2)[C@@H](C)CN([C@@H](C)CO)C3=O)cc1,-0.239
15,O=C(N/N=C/c1ccc([N+](=O)[O-])s1)c1ccccc1O,0.165
16,Cc1ncc(CO)c(/C=N/NC(=O)c2ccc(C(=O)NO)cc2)c1O,0.181
17,O=C1O[C@@H](c2ccccc2)[C@@H](c2ccccc2)N2[C@@H](c3ccccc3OCCO)[C@]3(C(=O)Nc4ccc(C#CC5(O)CCCCCC5)cc43)[C@@H](C(=O)N3CCN(c4ncccn4)CC3)[C@H]12,-0.244
18,C=C1C2=CC(=O)O[C@@H](c3ccoc3)[C@]2(C)CCC1[C@@]1(C)C=CC(=O)C(C)(C)[C@@H]1CC(=O)OC (stereo partly specified),0.366
19,Cc1ccc(-n2c(C)nc3sc4c(c3c2=O)CCC4)cc1,5.31 (active)
20,C[C@H](CO)N1C[C@H](C)[C@@H](CN(C)Cc2ccc(C(F)(F)F)cc2)Oc2ccc(NC(=O)CCC(F)(F)F)cc2C1=O,-0.124
21,C[C@]12C=CC(=O)C=C1CC[C@@H]1[C@@H]2C(=O)C[C@@]2(C)[C@H]1CC[C@]2(O)C(=O)CO,1.09
22,CC(C)CSc1nnc(CSCc2nc(-c3ccc(Cl)cc3)cs2)n1C,0.176
23,CNC[C@@H]1Oc2ncc(-c3ccc(F)cc3)cc2C(=O)N([C@H](C)CO)C[C@@H]1C,-0.148
24,C[C@H](CO)N1C[C@H](C)[C@H](CN(C)Cc2ccc(-c3ccccc3)cc2)Oc2ccc(NC(=O)Nc3ccc(F)cc3)cc2CC1=O,-0.469
25,C[C@H](CO)N1C[C@H](C)[C@H](CN(C)C(=O)NC2CCCCC2)Oc2c(NC(=O)c3nc4ccccc4s3)cccc2C1=O,0.116
26,C[C@@H]1CN([C@@H](C)CO)C(=O)CCCn2cc(nn2)CO[C@H]1CN(C)Cc1cccc2c1OCCCO2,-0.151

row,SMILES,delta Cp (YB-1 minus CDIP)
1,CC(C)NC(=O)Nc1ccc2c(c1)CC(=O)N([C@H](C)CO)C[C@@H](C)[C@H](CN(C)S(=O)(=O)c1ccccc1)O2,0.113
2,Cc1noc(C)c1NC(=O)Nc1ccc2c(c1)CC(=O)N([C@@H](C)CO)C[C@@H](C)[C@@H](CN(C)C(=O)NC(C)C)O2,0.0713
3,O=C(O)CCCCCCC(=O)N/N=C/c1cccs1,-0.0775
4,C[C@@H]1CN([C@@H](C)CO)C(=O)c2cccc(NC(=O)Nc3cccc4ccccc34)c2O[C@@H]1CN(C)CC1CC1,0.192
5,C[C@H](CO)N1C[C@H](C)[C@H](CN(C)C(=O)Nc2ccccc2)Oc2ccc(NC(=O)CCN3CCOCC3)cc2CC1=O,-0.228
6,C[C@@H]1CN([C@@H](C)CO)C(=O)c2cc(NC(=O)c3ccncc3)ccc2O[C@H]1CN(C)S(=O)(=O)c1ccc(Cl)cc1,-0.0147
7,C[C@@H]1CN([C@@H](C)CO)C(=O)c2cccc(NC(=O)Nc3ccc4c(c3)OCO4)c2O[C@H]1CN(C)C(=O)Nc1cccc2ccccc12,0.0736
8,Cc1noc(C)c1S(=O)(=O)N(C)C[C@H]1OCCCC[C@@H](C)Oc2ccc(NC(=O)C3CCCCC3)cc2C(=O)N([C@H](C)CO)C[C@@H]1C,0.386
9,COC(=O)CCCCCCC(=O)N/N=C/c1ccc(O)c(O)c1O,-0.105
10,Cc1noc(C)c1S(=O)(=O)N(C)C[C@H]1OCc2cn(nn2)CCCC(=O)N([C@H](C)CO)C[C@H]1C,0.0461
11,C[C@H]1CN([C@@H](C)CO)C(=O)CCCn2cc(nn2)CO[C@H]1CN(C)S(=O)(=O)c1ccc2ccccc2c1,0.00166
12,O=C(N/N=C/[C@H](O)[C@@H](O)[C@H](O)[C@H](O)CO)c1ccccc1O,0.111
13,Cc1ccc(S(=O)(=O)Nc2ccc3c(c2)C(=O)N([C@H](C)CO)C[C@H](C)[C@H](CN(C)S(=O)(=O)c2ccc(F)cc2)O3)cc1,0.151
14,C[C@@H]1CN([C@H](C)CO)C(=O)CCCn2nncc2CO[C@@H]1CN(C)C(=O)OCc1ccccc1,0.0587
15,COc1ccc(CN(C)C[C@@H]2Oc3ccc(NS(=O)(=O)c4cn(C)cn4)cc3C(=O)N([C@@H](C)CO)C[C@@H]2C)cc1,-0.246
16,CCOC(=O)c1cnn2c(C(F)(F)F)cc(C)nc12,-0.121
17,C[C@@H]1CN([C@H](C)CO)C(=O)c2cc(NC(=O)CCCN(C)C)ccc2O[C@H]1CN(C)Cc1ccc(C(=O)O)cc1,-0.213
18,Cc1noc(C)c1S(=O)(=O)Nc1ccc2c(c1)CC(=O)N([C@@H](C)CO)C[C@H](C)[C@H](CN(C)S(=O)(=O)c1ccc(Cl)cc1)O2,0.105
19,C[C@@H]1CCCCO[C@@H](CN(C)S(=O)(=O)c2cccs2)[C@@H](C)CN([C@H](C)CO)C(=O)c2cc(NC(=O)Nc3ccc(F)cc3)ccc2O1,-0.356
20,COc1cccc(-c2cnc3c(c2)C(=O)N([C@H](C)CO)C[C@H](C)[C@H](CN(C)S(=O)(=O)c2cccc(F)c2)O3)c1,-0.156
21,CCOC(=O)c1cc(=O)c2ccc(OCc3ccccc3)cc2o1,0.522
22,O=C(O)CCCCCC(=O)N/N=C/c1ccncc1Br,-0.0121
23,Cc1ccc(-c2cn3c4c(sc3n2)CCCC4)cc1,0.773
24,CC(=O)N1[C@@H](c2ccc(C)cc2)SC(C)(C)[C@@H]1C(=O)O,-0.179
25,CC(C)NC(=O)N(C)C[C@H]1Oc2ccc(NC(=O)CCCCCC(=O)Nc3ccccc3N)cc2CC(=O)N([C@@H](C)CO)C[C@H]1C,0.0201
26,COc1ccc(NC(=O)N(C)C[C@@H]2Oc3ccc(NS(=O)(=O)c4ccc(OC)cc4)cc3CC(=O)N([C@H](C)CO)C[C@H]2C)cc1,-0.353

row,SMILES,delta Cp (YB-1 minus CDIP)
1,NCCCC[C@@H]1NC(=O)[C@@H]2C[C@H](C(=O)NCc3ccc(F)cc3)[C@H](c3ccc(O)cc3)N2C1=O,0.142
2,O=C(N/N=C/c1ccc(Oc2ccccc2)cc1)c1ccccn1,-0.417
3,C[C@@H]1CN([C@H](C)CO)C(=O)c2cc(NC(=O)Cc3ccccc3)ccc2O[C@@H]1CN(C)CC1CCCCC1,-0.0442
4,CC(C)(C)c1ccc(-c2[nH]nc(NC(=O)c3ccccc3Cl)c2Br)cc1,0.0133
5,Cc1ccc(S(=O)(=O)N(C)C[C@H]2Oc3c(NC(=O)c4ccc(-c5nccs5)cc4)cccc3C(=O)N([C@H](C)CO)C[C@H]2C)cc1,-0.182
6,COC(=O)C1=C(N)Oc2cc(C)oc(=O)c2C1c1cccnc1 (stereo unspecified),-0.311
7,C[C@@H]1CN([C@H](C)CO)C(=O)c2cc(NC(=O)CCCN(C)C)ccc2O[C@H]1CN(C)S(=O)(=O)c1ccc(Cl)cc1,-0.394
8,COc1ccc(CN(C)C[C@H]2Oc3ccc(NC(=O)Cn4cnnn4)cc3CC(=O)N([C@@H](C)CO)C[C@@H]2C)cc1,-0.171
9,C[C@H]1CN([C@@H](C)CO)C(=O)c2cc(NS(=O)(=O)c3cccs3)ccc2O[C@@H]1CN(C)C(=O)Nc1cccc2ccccc12,-0.308
10,CC(C)S(=O)(=O)NCC1CCN(Cc2cccc(OCCO)c2)CC1,0.112
11,Cc1ccc(S(=O)(=O)N(C)C[C@@H]2Oc3ccc(NC(=O)NC4CCCCC4)cc3C(=O)N([C@@H](C)CO)C[C@H]2C)cc1,0.362
12,C[C@H](CO)N1C[C@H](C)[C@H](CN(C)S(=O)(=O)c2cccs2)Oc2ccc(NS(=O)(=O)c3ccccc3)cc2C1=O,-0.379
13,Cc1noc(C)c1NC(=O)N(C)C[C@@H]1Oc2ccc(NC(=O)Nc3ccc4c(c3)OCO4)cc2C(=O)N([C@H](C)CO)C[C@H]1C,-0.0859
14,COc1ccc(NC(=O)N(C)C[C@H]2Oc3ccc(NS(=O)(=O)c4ccc(F)cc4)cc3C(=O)N([C@@H](C)CO)C[C@@H]2C)cc1,0.491
15,Cc1ccoc1CC[N+](C)(C)C,-0.0929
16,CC(C)(C)OC(=O)Nc1cccc(/C=N/NC(=O)CCCCCC(=O)Nc2ccccc2O)c1,-0.601
17,COc1ccc(C#Cc2ccc3c(c2)[C@]2(C(=O)N3)[C@H](C(=O)N3CCc4cc(OC)c(OC)cc4C3)[C@H]3C(=O)O[C@H](c4ccccc4)[C@H](c4ccccc4)N3[C@@H]2c2ccc(O)cc2)cc1,0.269
18,COc1ccc(S(=O)(=O)Nc2ccc3c(c2)C(=O)N([C@H](C)CO)C[C@@H](C)[C@@H](CN(C)CC2CCCCC2)O3)cc1,0.268
19,Cc1cc(C(=O)Nc2cccc3c2O[C@@H](CN(C)Cc2ccc(C(=O)O)cc2)[C@H](C)CN([C@@H](C)CO)C3=O)n(C)n1,-0.416
20,CC1(C)CC[C@]2(C(=O)O)CC[C@]3(C)C(=CCC4[C@@]5(C)CC[C@H](OC6O[C@H](CO)[C@@H](O)[C@H](O[C@@H]7O[C@H](CO)[C@@H](O)[C@H](O)[C@H]7O)[C@H]6O)C(C)(C)C5CC[C@]43C)[C@@H]2C1 (stereo partly specified),-0.209
21,COc1ccc(NC(=O)N(C)C[C@H]2Oc3ccc(NC(=O)Nc4ccc5c(c4)OCO5)cc3C(=O)N([C@H](C)CO)C[C@H]2C)cc1,0.191
22,Cc1ccc(-c2c[n+](=O)c3c(n2[O-])CCC3)cc1,-0.134
23,Nn1c(C(=O)N2CCCC2)nc2ccccc2c1=O,0.192
24,C[C@H]1CN([C@@H](C)CO)C(=O)Cc2cc(NC(=O)Nc3ccc(F)cc3)ccc2O[C@H]1CN(C)S(=O)(=O)c1ccccc1,-0.124
